Consider 16 compounds from PubChem BioAssay AID1508625 (Wald Lab, School of Medicine, Case Western Reserve …, 2021).

The nature of the assay: enhancers of NK cell killing of ovarian tumor cells, primary screen, imaging, OVCAR3, primary NK cells, calcein-AM imaging (AID 1508625).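 Also: compound given to NK cells 16 h before adding targets at 1.5 to 1 ratio.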 Particulars: OVCAR3 lysis by primary NK cells, at 5 µM; z-score: measured here: robust Z-score, single-point normalisation.

`Cc1ccc(C2C(C(=O)c3ccco3)=C(O)C(=O)N2c2nnc(C)s2)cc1` (configuration not stated): the corrected activity, negative = more killing is -5.27% and the z-score was -2.29.
Taken in the same sequence, the figures for `Cc1cc(Br)c(O)c(C=NCCNC(=O)c2nonc2N)c1` were 0.42% and 0.173.
On the same counts, the results for `CN(C)c1ccc(C=CC=C2SC(=S)N(Cc3ccccc3)C2=O)cc1` are -3.62% and -1.88.
Taken in the same sequence, the figures for `COC(=O)c1ccc(CN2CCN3CCCC3C2C)cc1` (configuration not stated) were -3.15% and -1.38.
On to `O=c1c2cc3c(cc2nc(SCc2cccc(F)c2)n1Cc1ccco1)OCO3`, for which the corrected activity, negative = more killing is -3.76% and the z-score is -0.995.
Taken in the same sequence, the figures for `CC(=O)c1c(C(C)=O)c(C)n(-c2ccc(Cl)c(N)c2)c1C` were -6.08% and -2.26.
On the same counts, the results for `COc1cc2nc(SCC(=O)Nc3cc(C(F)(F)F)ccc3Cl)n(Cc3ccco3)c(=O)c2cc1OC` are -3.79% and -1.
As for `Cc1ccc(OCCNC2CCCC2)c(C)c1`, the corrected activity, negative = more killing is 0.166% and the z-score is 0.0921.
For the compound `COc1ccc(NC(=O)c2sc3cc([N+](=O)[O-])ccc3c2Cl)c(OC)c1`, the corrected activity, negative = more killing is -2.66% and the z-score was -0.942.
On the same counts, the results for `Cc1ccc(-c2noc(-c3ccccc3F)n2)cc1` are -2.22% and -0.911.
Taken in the same sequence, the figures for `Cc1cc(Br)ccc1NC(=O)CCNC(=O)Cn1cnc2sc3c(c2c1=O)CCCC3` were -0.281% and -0.0893.
On the same counts, the results for `Clc1ccccc1[C@@H]1Nc2ccccc2[C@@H]2C=CC[C@@H]21` are -1.75% and -0.523.
In the case of `CCCCC(=O)NC(=S)Nc1ccc(Cl)c(C(=O)O)c1`, the corrected activity, negative = more killing is -4.41% and the z-score is -1.64.
On the same counts, the results for `O=[N+]([O-])c1ccc2[nH]c3c(c2c1)CCCC3NC1Cc2ccccc2C1` (configuration not stated) are 0.0593% and 0.0259.
On the same counts, the results for `O=c1c2cn[nH]c2nc(SCc2ccccc2F)n1-c1ccc(Oc2ccccc2)cc1` are -0.689% and -0.251.
Taken in the same sequence, the figures for `Cc1cc(OCCCN2CCCCCC2)ccc1[N+](=O)[O-]` were 0.702% and 0.391.
